# aSyn UTR act – Activators working through SNCA 5'UTR binding (MLPCN); alpha-synuclein 5'UTR reporter, activators screen; AID 1814; activity score, % (tested at 7.5 µM), hits read low; actives 7.1% (n = 300,000); in the data active = activity score below about -60%
# The depositor's hits bear a star. Not all results are given here.
SMILES,aSyn UTR act
CC1Oc2ccccc2N(CC(=O)Nc2ccc3c(c2)OCCO3)C1=O (stereo unspecified),-77*
COC(=O)c1c(NC(=O)/C=C/c2ccco2)sc2c1CCC2,-143*
CC(=O)c1cccc(NC(=O)N2CCCc3ccccc32)c1,-131*
O=C(O)c1ccc(N/N=C/c2cccc3cccnc23)cc1,-89*
CNC[C@H](Cc1ccccc1)NC[C@@H](Cc1cccc2ccccc12)NCCc1ccc(C)cc1,123
CC(=O)C1=C(C)OC(N)=C(C#N)C1c1cc([N+](=O)[O-])ccc1Cl (stereo unspecified),-69*
CCC(C)NC(=O)c1cc(-c2ccc(OC)cc2)on1 (stereo unspecified),-118*
COc1cc2ccccc2cc1C(=O)NC(=S)Nc1cccc(C(=O)O)c1,-91*
Cc1ccc(NC(=O)CCC(=O)c2cccs2)c(Br)c1,-79*
COC(=O)c1ccc(Nc2cc(C)nc3ccccc23)cc1,65
Cc1ccsc1/C=N/n1cnc2sc(C)c(C)c2c1=O,-101*
CCOC(=O)C(C)On1c(-c2ccc(Cl)cc2)nc2ccc([N+](=O)[O-])cc21 (stereo unspecified),-176*
N/C(=N\OCc1ccc([N+](=O)[O-])cc1)c1ccncc1,-83*
O=[N+]([O-])c1ccc2nc(-c3ccccc3)n(OCc3ccc(Cl)cc3)c2c1,-87*
Cc1ccc(Nc2ncnc(-n3cccc3)n2)cc1Cl,-125*
Cc1cc(C(=O)COc2cccnc2[N+](=O)[O-])c(C)n1-c1ccccc1F,67
COC(=O)C1C(=O)C(C(=O)/C=C/c2ccccc2)C(=O)CC1(C)C (stereo unspecified),-134*
O=C(Nc1ccc2c(c1)OCCO2)c1ccccc1,-98*
COc1ccccc1Nc1nc(N)nc(-c2cc3ccccc3o2)n1,-62*
CSc1ccccc1OCc1cc(C(=O)N(C)Cc2ccc3nsnc3c2)no1,-160*
COc1cc(-c2cc(=O)c3c(O)cc(O)cc3o2)ccc1O,-79*
Cc1cc(Nc2ccc(C)c(Cl)c2)nc(N2CCOCC2)n1,-70*
O=C(Nc1nnc(C2CC2)s1)c1cc(-c2ccccc2)nn1-c1ccccc1,-95*
Cc1ccc(CN=c2c([N+](=O)[O-])nn(-c3ccc(Cl)cc3)n2O)cc1,-69*
O=C(CCC1CCCCC1)Nc1nccs1,-62*
SMILES,aSyn UTR act
CCOC(=O)c1ccc(NC(=O)C(CC)CC)cc1,-98*
CC(/C=N/Nc1nc2ccccc2[nH]1)=C\c1ccccc1,-70*
CCS(=O)(=O)c1ccc(N=Nc2ccc(O)c3ncccc23)c(OC)c1,78
CCOc1cc(/C=C\[N+](=O)[O-])ccc1OCC(=O)Nc1ccccc1C,-80*
CCSc1nnc(NC(=O)Nc2cccc(C)c2)s1,-143*
Cc1ccc(-n2c(C)nc3c(cnn3-c3ccc(C)c(C)c3)c2=O)cc1C,-101*
COc1ccc(NC(=O)N2CCCC(c3nc(-c4ccc(C(C)C)cc4)no3)C2)cc1 (stereo unspecified),-164*
CN(C)c1ccc(/C=C/c2nnnn2-c2ccccc2)cc1,-157*
Cc1cc(NC(=O)NC(=O)c2cccc(OC(F)(F)C(F)F)c2)n[nH]1,-119*
Cc1noc(/C=C/c2ccc(-c3ccccc3Cl)o2)c1[N+](=O)[O-],-63*
COc1ccccc1C(=O)N/N=C/c1ccc(Cl)s1,-179*
c1ccc(COc2ccc(-c3csnn3)cc2)cc1,-185*
O=C(Nc1ccnc(-c2cccnc2)n1)c1ccc(Cl)cc1,-117*
COc1ccc(-c2csc(=Nc3ccccc3)n2CCO)cc1,-100*
O=c1[nH]cnc2scc(-c3ccc(-c4ccccc4)cc3)c12,-88*
Clc1ccccc1OCCCOc1cccc2cccnc12,-118*
Cc1ccc(OCc2ccc(C(=O)N3CCCC3)o2)cc1C,-82*
O=[N+]([O-])c1cccc(-c2nnc(-c3ccc4c(c3)OCO4)o2)c1,-78*
CN(C)c1ccc(N=Cc2nc(-c3ccccc3)oc2OC(=O)c2cccc(Cl)c2)cc1,-146*
COc1ccc(C(=O)/C=C/C(=O)N(CC(=O)NC2CCCCC2)Cc2ccc(F)cc2)c(O)c1,72
COc1ccc(Cl)cc1C(=O)O/N=C(\N)c1ccccn1,-159*
C=C[C@@]1(C)CC(=O)[C@]2(O)[C@@]3(C)[C@@H](O)CCC(C)(C)[C@@H]3[C@H](OC(C)=O)[C@H](O)[C@@]2(C)O1,66
O=C(Nc1cccc(Cl)c1)Nc1ccccc1C(=O)O,-120*
CC(C)(C)OC(=O)COc1ccc(/C=N/NC(=O)CN2CCCCC2)cc1,-86*
C[C@@H]1CN(C(=O)c2cc(COc3cccc(C(F)(F)F)c3)on2)C[C@H](C)O1,-138*
SMILES,aSyn UTR act
O=C(CSc1n[nH]c(-c2ccccn2)n1)Nc1ccc(F)cc1,73
Cc1cc(C)c(OCC(=O)Nc2cc(C(=O)O)cc(C(=O)O)c2)cc1C,-129*
Cc1ccc2nc(SCC(=O)Nc3ccc4sc(C)nc4c3)c(C#N)cc2c1,-129*
CC(C)Oc1ccc(C(=O)NC2CCCCC2)cc1,-91*
O=C(Nc1ccccc1)c1ccc(COc2ccccc2)cc1,-109*
Cc1nn(C)cc1/C=N/NC(=S)Nc1ccccc1,-137*
Cc1cccc(NS(=O)(=O)c2ccc(-c3cnc(C4CC4)o3)cc2)c1C,100
O=C(NCc1ccco1)Nc1ccc(Br)cc1Cl,-170*
COc1ccc(-c2csc(N3CCC(c4ccccc4)C3)n2)cc1 (stereo unspecified),-114*
[O-]/[N+](=C/c1ccc(F)cc1)c1ccc(Cl)cc1,-177*
COc1ccc(-c2cc(C(=O)Nc3cc(Br)ccc3O)no2)cc1,-107*
N#C/C(=C\c1ccc(Sc2ccccc2)o1)c1nc2ccccc2[nH]1,-219*
Cc1ccc(Nc2nc(Cl)nc(NC(C)(C)C)n2)cc1,-154*
C/C(N)=C(/C#N)C(=O)COC(=O)c1cc2c(s1)CCC(C)C2 (stereo unspecified),-73*
O=C(Nc1ccc(N2CCCC2)cc1)c1ccccc1F,-80*
CCc1ccc(/C=N\NC(=O)c2ccc(Br)o2)s1,-167*
Cc1ccc(NC(=O)c2ccoc2C)cc1C,-231*
O=C(NNc1c2ccccc2nc2ccccc12)c1ccccc1O,-93*
Cc1ccccc1/C=N/Nc1ncnc2nc[nH]c12,-71*
Cc1ccc(NC(=S)c2nc3ccccc3[nH]2)c(C)c1,-116*
O=C(CC1OC(=O)c2ccccc21)c1ccco1 (stereo unspecified),-75*
O=C(Nc1cccnc1)c1ccc(Oc2ccccc2)cc1,-70*
COc1ccc(Nc2ncnc3sc(C)cc23)c(OC)c1,-82*
O=C(OCc1nc2ccccc2s1)c1ccc(Br)s1,-72*
CC(C)=C1C2C=CC1C(C(=O)Nc1cccc(C)c1)C2C(=O)O (stereo unspecified),-62*
SMILES,aSyn UTR act
COc1ccc(-c2noc(Cc3cccs3)n2)cc1,-188*
O=C(Nc1cccn2ncnc12)c1ccccc1,-65*
COC(c1ccccc1)c1nnc(CCC(=O)N(C)Cc2cccc(-n3cccn3)c2)o1 (stereo unspecified),-72*
Cc1ccc2nc(=O)c(NNc3ccccc3)cnc2c1,-218*
CC(C)Oc1ccc(/C=N/NC(N)=S)cc1,-116*
CC1(c2ccncc2)Nc2ccccc2-c2nc3ccccc3n21 (stereo unspecified),-66*
O=C(Nc1ccc2oc(-c3ccccc3F)nc2c1)c1ccc([N+](=O)[O-])o1,-142*
Cc1nc2nc(-c3ccc(Cl)cc3)nn2c(C)c1Cl,-235*
COc1ccc(C2CC(c3cccs3)=Nc3ccccc3S2)cc1 (stereo unspecified),-163*
COc1cccc2[nH]c3c(N4CCCC(C)C4)ncnc3c12 (stereo unspecified),-143*
CSc1ccccc1NC(=O)c1cc(C(C)C)on1,-143*
COCc1ccc(C(=O)N(C)CC2CCCN(CCc3ccc(OC)cc3)C2)o1 (stereo unspecified),-123*
